# According to PubChem BioAssay (NCATS):
# Values joined by “and” are separate entries in the source; they are usually repeats but may differ in a detail not shown here. Identical values can stand only once. Inconclusive results are not listed. More than one record can exist for a structure, and the calls need not agree. Active and inactive are the calls of the source. Calls follow the shape of the dose curve; as a rule, active = well fitted cell-killing curve with a large enough effect; inconclusive = small, poorly fitted or top-dose-only effect, or effect the other way; inactive = flat fitted curve, though single readings scatter.
# Tested on: Es-2
# Assay: Primary qHTS to identify gynecologic anti-cancer compounds using libraries of approved drugs and bioactive compounds (AID 1345084); also: nearly all actives have a fitted effect of over 55% in size
# Conditions: Gynecologic cancer cell panel viability, ATPlite luminescence, 48 h; series mostly up to 57.5 µM; activity change, negative = cytotoxicity: at the top concentration
# Outline: (§1)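 Cells, 1,000 per well, plated 16 h, then exposed 48 h at 37 C to compounds. Viability by ATPlite luminescence after 15 min at room temperature.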
# % is scaled to controls: 0 for no effect and ±100 for the full control effect; potency is read from the fitted curve at half-maximal effect.
Structure (SMILES),"activity change, negative = cytotoxicity",Potency
O=c1[nH]c2ccccc2n1CCCN1CCC(n2c(=O)[nH]c3cc(Cl)ccc32)CC1,-1.46% (inactive),
C[C@]12CCC(=O)C(O)=C1CC[C@@H]1[C@@H]2CC[C@]2(C)C(=O)CC[C@@H]12,10.8% (inactive),
C#CCOC(C(=O)OCCN(C)C)(c1ccccc1)c1ccccc1,0.574% (inactive),
CC(C)=CCOc1c2occc2cc2ccc(=O)oc12,0.835% (inactive),
CC[N+]1(C)CCCC(OC(=O)C(O)(c2ccccc2)c2ccccc2)C1 (stereo unspecified),0.861% (inactive),
CCCC(C)(COC(N)=O)COC(=O)NC(C)C (stereo unspecified),7.36% (inactive),
CNC(=O)N1N=C(c2ccc(N)cc2)c2cc3c(cc2CC1C)OCO3 (stereo unspecified),-22.8% (inactive),
Clc1ccc(CCC(Cn2ccnc2)Sc2c(Cl)cccc2Cl)cc1 (stereo unspecified),-20.3% (inactive),
C[C@H]1O[C@@H](O[C@H]2[C@@H](O)C[C@H](O[C@H]3[C@@H](O)C[C@H](O[C@H]4CC[C@@]5(C)[C@H](CC[C@@H]6[C@@H]5CC[C@]5(C)[C@@H](C7=CC(=O)OC7)CC[C@]65O)C4)O[C@@H]3C)O[C@@H]2C)C[C@H](O)[C@@H]1O,,282 nM (active) and 100 nM (active)
Cc1cc(SCc2sc(-c3ccc(C(F)(F)F)c(F)c3)nc2C)ccc1OCC(=O)O,4.1% (inactive),
CNC(=O)c1ccc(N2C(=S)N(c3ccc(C#N)c(C(F)(F)F)c3)C(=O)C23CCC3)cc1F,4.62% (inactive),
COc1ccc2c(c1OC)CN1CCc3cc4c(cc3C1C2)OCO4 (stereo unspecified),-9.64% (inactive),
Oc1cc(Cl)ccc1Oc1ccc(Cl)cc1Cl,7.21% (inactive),
CC(=O)Nc1cc([As](=O)(O)O)ccc1O,-0.372% (inactive),
C#CCN(C)[C@H](C)Cc1ccccc1,-0.794% (inactive),
N#CC(C#N)=Cc1ccc(O)c(O)c1,5.46% (inactive),
CC[C@@H](CO)NC(=O)[C@@H]1C=C2c3cccc4[nH]cc(c34)C[C@H]2N(C)C1,-0.766% (inactive),
Oc1ccc(Cl)cc1Cc1ccccc1,,inactive
CCC(=O)C(CC(C)N(C)C)(c1ccccc1)c1ccccc1 (stereo unspecified),-1.8% [at 116 µM] (inactive),
CC(C)CC(N(C)C)C1(c2ccc(Cl)cc2)CCC1 (stereo unspecified),0.849% (inactive),
FC(F)(F)c1cccc(C2=CCN(CCc3ccc4ccccc4c3)CC2)c1,9.09% (inactive),
CN(C)[C@@H]1C(=O)C(C(N)=O)=C(O)[C@@]2(O)C(=O)C3=C(O)c4c(O)cccc4[C@@](C)(O)[C@H]3C[C@@H]12,5.05% (inactive),
CCCN1CCC[C@@H]2Cc3nc(N)ncc3C[C@H]21,-9.67% (inactive),
CCCC1CCCCN1 (stereo unspecified),-0.402% (inactive),
CCC(COC(=O)c1cc(OC)c(OC)c(OC)c1)(c1ccccc1)N(C)C (stereo unspecified),4.79% (inactive),

# Tested on: HeLa
# Assay: as above
# Conditions: Gynecologic cancer cell panel viability, ATPlite luminescence, 48 h; series mostly up to 57.5 µM; activity change, negative = cytotoxicity: at the top concentration
# Outline: as §1
Structure (SMILES),"activity change, negative = cytotoxicity",Potency
O=c1[nH]c2ccccc2n1CCCN1CCC(n2c(=O)[nH]c3cc(Cl)ccc32)CC1,-4.47% (inactive),
C[C@]12CCC(=O)C(O)=C1CC[C@@H]1[C@@H]2CC[C@]2(C)C(=O)CC[C@@H]12,-0.0547% (inactive),
C#CCOC(C(=O)OCCN(C)C)(c1ccccc1)c1ccccc1,6.8% (inactive),
CC[N+]1(C)CCCC(OC(=O)C(O)(c2ccccc2)c2ccccc2)C1 (stereo unspecified),-7.45% (inactive),
CCCC(C)(COC(N)=O)COC(=O)NC(C)C (stereo unspecified),1.43% (inactive),
Clc1ccc(CCC(Cn2ccnc2)Sc2c(Cl)cccc2Cl)cc1 (stereo unspecified),-4.82% (inactive),
C[C@H]1O[C@@H](O[C@H]2[C@@H](O)C[C@H](O[C@H]3[C@@H](O)C[C@H](O[C@H]4CC[C@@]5(C)[C@H](CC[C@@H]6[C@@H]5CC[C@]5(C)[C@@H](C7=CC(=O)OC7)CC[C@]65O)C4)O[C@@H]3C)O[C@@H]2C)C[C@H](O)[C@@H]1O,,282 nM (active) and 89.1 nM (active)
N[C@@H](Cc1ccc(N(CCCl)CCCl)cc1)C(=O)O,-10.8% (inactive),
Cc1cc(SCc2sc(-c3ccc(C(F)(F)F)c(F)c3)nc2C)ccc1OCC(=O)O,8.25% (inactive),
C=C1C[C@@H]2[C@H](CC[C@]3(C)C(=O)CC[C@@H]23)[C@@]2(C)C=CC(=O)C=C12,-9.1% (inactive),
CNC(=O)c1ccc(N2C(=S)N(c3ccc(C#N)c(C(F)(F)F)c3)C(=O)C23CCC3)cc1F,11.9% (inactive),
COc1ccc2c(c1OC)CN1CCc3cc4c(cc3C1C2)OCO4 (stereo unspecified),-0.312% (inactive),
Oc1cc(Cl)ccc1Oc1ccc(Cl)cc1Cl,,44.7 µM (active) and inactive
CC(=O)Nc1cc([As](=O)(O)O)ccc1O,0.464% (inactive),
C#CCN(C)[C@H](C)Cc1ccccc1,9.37% (inactive),
N#CC(C#N)=Cc1ccc(O)c(O)c1,-20.4% (inactive),
CCOC(=O)C1(c2ccccc2)CCN(CCC(C#N)(c2ccccc2)c2ccccc2)CC1,-5.72% (inactive),
CC[C@@H](CO)NC(=O)[C@@H]1C=C2c3cccc4[nH]cc(c34)C[C@H]2N(C)C1,-7.49% (inactive),
Oc1ccc(Cl)cc1Cc1ccccc1,,inactive
CCC(=O)C(CC(C)N(C)C)(c1ccccc1)c1ccccc1 (stereo unspecified),-2.53% [at 116 µM] (inactive),
CC(C)CC(N(C)C)C1(c2ccc(Cl)cc2)CCC1 (stereo unspecified),-0.41% (inactive),
FC(F)(F)c1cccc(C2=CCN(CCc3ccc4ccccc4c3)CC2)c1,15.2% (inactive),
CN(C)[C@@H]1C(=O)C(C(N)=O)=C(O)[C@@]2(O)C(=O)C3=C(O)c4c(O)cccc4[C@@](C)(O)[C@H]3C[C@@H]12,-8.13% (inactive),
CCCN1CCC[C@@H]2Cc3nc(N)ncc3C[C@H]21,-10.5% (inactive),
CCCC1CCCCN1 (stereo unspecified),1.7% (inactive),
CCC(COC(=O)c1cc(OC)c(OC)c(OC)c1)(c1ccccc1)N(C)C (stereo unspecified),5.25% (inactive),
